Sampled rows, rich in hits. Any-hit rate of the full collection: about 2.4%.
D2 antagonist: antagonizes the human D2 dopamine receptor | P14416 | HEK293 TREx D2 cells, calcium flux, dopamine EC80 | inhibition, % at 10 µM | 340,000 tested, 2% active | AID 485344; in the data active = inhibition above about 30%; inactive = below that, where a call was filed
Target sequence (P14416 whole entry, looked up): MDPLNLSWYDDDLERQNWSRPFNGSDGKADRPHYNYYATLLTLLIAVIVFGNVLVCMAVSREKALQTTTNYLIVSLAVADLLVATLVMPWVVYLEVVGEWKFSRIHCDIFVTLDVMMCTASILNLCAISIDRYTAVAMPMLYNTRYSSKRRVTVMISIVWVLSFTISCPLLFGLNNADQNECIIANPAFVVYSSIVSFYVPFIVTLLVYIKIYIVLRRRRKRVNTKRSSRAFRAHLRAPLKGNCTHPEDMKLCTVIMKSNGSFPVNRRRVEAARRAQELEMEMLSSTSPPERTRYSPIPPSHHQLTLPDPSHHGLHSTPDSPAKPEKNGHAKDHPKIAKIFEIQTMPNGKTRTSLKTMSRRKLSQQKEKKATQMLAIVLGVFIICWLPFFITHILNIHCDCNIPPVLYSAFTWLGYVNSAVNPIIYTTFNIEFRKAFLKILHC
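Compounds are added to dye-loaded, induced HEK293 T-REx cells coupled to calcium release via D2; after a 3 min kinetic read an EC80 dopamine stimulus is given and fluorescence is recorded for 3 more min.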
D2 ag-1: human D2 receptor agonism in beta-arrestin assay | AID 624465 | 360,000 tested, 0.084% active | activation, % (concentration not given with the values) | DiscoveRx PathHunter D2 beta-arrestin, luminescence, 90 min; 100% = 57 uM dopamine signal | P14416; in the data active = activation above about 40%
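Agonist mode: compounds alone added to overnight-plated D2 PathHunter cells for 90 min at 37 C, with 57 uM final dopamine (EC100) defining full response. Beta-arrestin recruitment detected by chemiluminescent reagent, read after 1 h at ambient temperature.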
D2 PAM-1: potentiates the human D2 dopamine receptor allosterically. P14416. DiscoveRx D2 beta-arrestin cells, luminescence, 90 min; 100% = 57 uM dopamine signal. potentiation, % (test concentration not listed). 360,000 tested, 0.23% active; in the data active = potentiation above about 50%
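PathHunter beta-arrestin assay in DiscoveRx D2 cells. Compounds were added with an EC20 of dopamine (50 nM final) for 90 min at 37 deg C. Luminescence was read 1 h after detection reagent, with 57 uM dopamine as the EC100 control.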
D2 PAM-2: D2 dopamine receptor (human) potentiation; P14416; HEK293 T-REx D2, calcium flux, EC20 dopamine potentiation; potentiation, % at 10 µM; 340,000 tested, 0.34% active; AID 485347;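 active = potentiation over 3 SD above the plate norm, cut at about 30% in these data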
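Calcium flux readout, no-wash dye, 1 read/s. Inducible HEK293 Trex D2 line, overnight 30 C. Compound alone 180 s (agonist flags), then EC20 dopamine, another 180 s to score potentiation.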
D2 ag-2: activates the human D2 dopamine receptor. activation, % at 2 µM. 340,000 tested, 0.53% active. HEK293 T-REx D2 cells, calcium flux agonist mode;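 active = activation over 3 SD above normal in the single-dose calcium agonist read, cut at about 30% in these data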
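Tetracycline-induced HEK293 Trex cells with D2 receptor force-coupled to calcium signaling, plated overnight at 30 C and loaded with no-wash calcium dye. Calcium flux read kinetically for 180 s after compound addition; responses flag agonists.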
Large screens that a line does not name were inactive.

CCOC(=O)C1CCN(CC(=O)Nc2c(C(=O)OC)[nH]c3ccccc23)CC1	D2 antagonist 49, D2 ag-2 35 (no result: D2 ag-1, D2 PAM-1)
C=CCc1ccc(OCC(O)CN2CCC(Cc3ccccc3)CC2)c(OC)c1 (centres undefined)	D2 antagonist 41.2
COc1cccc(OC)c1OCCCCN1CCCC1	none
Cc1ccc(NC(=O)CC2S/C(=N/N=C/C=C/c3ccccc3)NC2=O)cc1Cl (centres undefined)	none
CN(C)CCNC(=O)C(=O)NCC(c1cccnc1)N1CCN(c2ccccc2)CC1 (centres undefined)	none (no result: D2 antagonist, D2 ag-1, D2 PAM-1)
Cc1cccc2c1-c1sc(C(=O)N(C)c3cccc(C(F)(F)F)c3)cc1CO2	none (no result: D2 antagonist, D2 ag-1, D2 PAM-1)
COc1ccc(OC)c(N2C(=O)CC(Cc3ccc(C)cc3)C2=O)c1 (centres undefined)	D2 PAM-2 35
O=c1cc(N2CCN(Cc3ccccc3)CC2)[nH]c(=O)n1-c1ccc(Br)cc1	D2 antagonist 38
O=C(CCCCCn1c(=O)[nH]c2ccccc2c1=O)N1CCN(Cc2ccc3c(c2)OCO3)CC1	D2 ag-2 35
Cc1nc2nc(NCc3ccc(Br)cc3)[nH]n2c(=O)c1Cc1ccccc1	none (no result: D2 antagonist, D2 ag-1, D2 PAM-1)
COc1ccccc1N1CCN(CCCCOc2c(OC)cccc2OC)CC1	D2 antagonist 78.4
O=C(OCn1nnc2ccccc2c1=O)c1cc2ccccc2o1	D2 antagonist 68.6
CCCOc1ccc(C(=O)NNC(=S)NC(=O)CC)cc1	D2 antagonist 72.4
Cc1c(C(=O)NCc2ccccc2CN2CCCC2)oc2ccc(F)cc12	D2 antagonist 58
COc1ccc(-c2nc(CCNC(=O)c3ccccc3)cs2)cc1OC	none (no result: D2 antagonist, D2 ag-1, D2 PAM-1, D2 ag-2)
COCCNc1nc2cc(-c3ccc(C)cc3)sc2c(=O)n1C	none (no result: D2 antagonist, D2 PAM-2, D2 ag-2)
CCC1(C2C=COC=C2)NC(=O)NC1=O (centres undefined)	none (no result: D2 antagonist, D2 PAM-2, D2 ag-2)
CC1=C(C(=O)OCc2ccc3c(c2)OCO3)C(c2ccccc2)NC(=O)N1 (centres undefined)	D2 antagonist 45, D2 ag-1 inconclusive, D2 PAM-1 53
CCN1CCCC(NC(=O)c2cc([N+](=O)[O-])ccc2OC)C1 (centres undefined)	D2 antagonist 39
COCC(C)NC(=O)CCS(=O)(=O)c1nc(-c2ccc(OC)cc2)cc(C(F)(F)F)n1 (centres undefined)	D2 PAM-2 39
C=CCc1ccc(OCCOCCOc2ccc(C)cc2[N+](=O)[O-])c(OC)c1	none
S=C(NCC1CCCO1)N1CCN(c2nc(-c3ccccc3)cs2)CC1 (centres undefined)	D2 antagonist 67
CCCCCN1C(C(=O)c2ccccc2)=C(NC(=O)c2ccc(OC)cc2)c2ccccc2S1(=O)=O	none (no result: D2 antagonist, D2 ag-1, D2 PAM-1)
O=S(=O)(c1ccccc1)N1CCC(N2CCN(c3ccccc3)CC2)CC1	D2 antagonist 70.7, D2 ag-2 74.0 (no result: D2 ag-1, D2 PAM-1)
COCCNCCOc1ccccc1-c1ccccc1	none
CC(=C/c1ccccc1)/C=N/NC(=O)c1ccccn1	none
O=C(CCCN1CCC(O)(c2ccc(Br)cc2)CC1)c1ccc(F)cc1	D2 antagonist 79
CCC(Cn1nnc2ccccc2c1=O)NC(=O)Nc1ccccc1Cl (centres undefined)	none (no result: D2 antagonist, D2 ag-1, D2 PAM-1)
O=C(COC(=O)c1cc[n+]([O-])cc1)Nc1ccc(SC(F)F)cc1	D2 antagonist 30.6
Cc1ccccc1NC(=O)c1c(O)c2cccc3c2n(c1=O)CCC3	D2 antagonist 46.5 (no result: D2 ag-1, D2 PAM-1)
COc1cc2c(cc1OC)C1=C(C#N)CN(C3CCCCC3)CN1CC2	D2 antagonist 40
N#Cc1ccccc1OCCCN1CCC(Cc2ccccc2)CC1	D2 antagonist 84.5
COc1cccc(NC(=O)Cn2c(=O)c3cccn3c3ccc(F)cc32)c1	none (no result: D2 antagonist, D2 ag-1, D2 PAM-1)
CCOC(=O)CSc1nc(C)cc(Oc2ccc(=O)n(C)n2)n1	D2 antagonist 35.8
O=C(CN1CCc2ccccc2C1)Nc1ccc(Br)cc1	D2 antagonist 58
Cc1cc(C(=O)Nc2ccccc2C)on1	none
O=C(Nc1cccnc1Cl)c1cc(-c2ccc(F)cc2)on1	D2 PAM-2 34
CN(C)CCCNC(=O)N1c2ccccc2C=Cc2ccccc21	D2 antagonist 33
C[C@H](CS)C(=O)N1CCC[C@H]1C(=O)O	D2 antagonist 30.0
O=[N+]([O-])c1ccc(N2CCN(Cc3ccc([N+](=O)[O-])o3)CC2)cc1	none
COc1ccc(C(=O)NCCC2=CCCCC2)cc1	none
Cc1cc(C)n2nc(CNC(=O)c3ccc(Cl)cc3)nc2n1	none (no result: D2 antagonist, D2 ag-1, D2 PAM-1)
O=C(O)c1ccc(-c2ccc(/C=c3/sc4nc5ccccc5n4c3=O)o2)cc1Cl	D2 antagonist 34.3, D2 ag-2 48.3
Cc1ccc(NC(=O)CSc2nncn2N)cc1C	none
Nc1cc(C(F)(F)F)ccc1-n1cccc1	D2 antagonist 39.2
CC(C)(C)C(=O)/C=c1\s/c(=C\c2ccc(-c3ccc([N+](=O)[O-])cc3)o2)c(=O)n1CC(=O)NC(N)=O	D2 antagonist 91, D2 ag-2 206
CCCCNC(=S)NCc1ccc2[nH]c(C)cc2c1	D2 antagonist 30
CSc1ncnc2c1ncn2CCCNc1ccc(C)c(C)c1	none (no result: D2 antagonist, D2 PAM-2, D2 ag-2)
CCOC(=O)C1CCCN(C(=O)c2cn(CC)c3ccc(S(=O)(=O)N(C)C)cc3c2=O)C1 (centres undefined)	D2 antagonist 35
CSCSC1=C(C#N)C(c2ccc(Cl)cc2)C(C(C)=O)=C(C)N1 (centres undefined)	D2 antagonist 32 (no result: D2 ag-1, D2 PAM-1)
CNC(=O)c1c(NC(=O)c2cc(=O)c3cc(C)c(C)cc3o2)sc2c1CCCC2	none (no result: D2 antagonist, D2 ag-1, D2 PAM-1)
Cc1ccc2c(c1)c1c(c(=O)n(-c3ccccc3C)c(=O)n1Cc1cccc(F)c1)n2C	none (no result: D2 antagonist, D2 ag-1, D2 PAM-1, D2 ag-2)
NC(Cc1ccc(F)cc1)c1csc(Nc2cc(Oc3ccccc3)ncn2)n1 (centres undefined)	none (no result: D2 antagonist, D2 PAM-2, D2 ag-2)
CCn1nc(C)c2c(-c3ccccc3)cc(=O)n(C(C)C(=O)Nc3ccc(OC)c(OC)c3)c21 (centres undefined)	none (no result: D2 antagonist, D2 ag-1, D2 PAM-1)
Nc1nonc1-n1nnc(C(=O)N/N=C/c2cccc(Cl)c2)c1-c1ccc2c(c1)OCO2	none
Cc1nn(S(=O)(=O)c2cccc([N+](=O)[O-])c2)c(C)c1Br	D2 PAM-1 62.2
O=C(Nc1ccc(Cl)cc1)C1CCC(CNS(=O)(=O)c2ccc(Br)s2)CC1 (centres undefined)	none (no result: D2 antagonist, D2 ag-1, D2 PAM-1, D2 PAM-2)
CC(=O)CCc1ccc(OCCCCN2CCC(Cc3ccccc3)CC2)cc1	D2 antagonist 54.2
Cn1c2ccccc2c2c(C(=O)N3CCN(c4ccccn4)CC3)cn(C3CCCC3)c(=O)c21	D2 antagonist 31.1
COc1ccc(/C=N/NC(=O)c2ccc(CN3c4cccc5cccc(c45)S3(=O)=O)cc2)cc1	D2 PAM-2 38.2
COc1ccc(N(CC(=O)Nc2ccc3c(c2)OCO3)S(=O)(=O)c2ccc(C)cc2)cc1OC	D2 antagonist 54
CC(C)(CO)NS(=O)(=O)c1ccc2c(c1)C(=O)c1cc(S(=O)(=O)NC(C)(C)CO)ccc1-2	none
CN(C)c1ccc2c3c(cccc13)C(=O)N(c1ccccc1)C2=O	none (no result: D2 ag-1, D2 PAM-1)

Screening data from PubChem BioAssay.
